# Experimental data: PubChem BioAssay AID504332 (National Center for Advancing Translational Sciences (NCATS), 2011)
# Among all 350,000 compounds or so, about 31,000 (8.9%) were called active. About 15% were inconclusive and are not listed. The call rests on the fitted dose curve; in most records, active means well fitted inhibition curve with a large enough effect; inconclusive means small, poorly fitted or top-dose-only effect; inactive means no such curve, though single readings can be large or run the other way. The list comes from a sample in which actives are over-represented; it also holds similar structures and randomly drawn compounds.
# Biological target: Histone-lysine N-methyltransferase EHMT2 (Homo sapiens) (UniProt Q96KQ7)
# Test: qHTS Assay for Inhibitors of Histone Lysine Methyltransferase G9a; further: nearly all actives have a fitted effect of over 75% in size
# Conditions: G9a H3K9 monomethylation, AlphaScreen, 2 h; series mostly up to 59 µM; activity, negative = inhibition: at the top concentration
# In short: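 G9a (20 nM) preincubated 15 min RT with compounds, then 500 nM biotinylated H3K9 peptide and 20 uM SAM added; 2 h RT reaction. Monomethyl-H3K9 product detected by AlphaScreen with anti-H3K9me1 antibody, streptavidin donor and anti-rabbit IgG acceptor beads.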
# On the % scale 0 is the no-effect control and ±100 the full control effect; potency means the concentration at half of the fitted maximal effect.
# Sequence of Histone-lysine N-methyltransferase EHMT2 (Homo sapiens) (Q96KQ7 913-1193 limits assumed): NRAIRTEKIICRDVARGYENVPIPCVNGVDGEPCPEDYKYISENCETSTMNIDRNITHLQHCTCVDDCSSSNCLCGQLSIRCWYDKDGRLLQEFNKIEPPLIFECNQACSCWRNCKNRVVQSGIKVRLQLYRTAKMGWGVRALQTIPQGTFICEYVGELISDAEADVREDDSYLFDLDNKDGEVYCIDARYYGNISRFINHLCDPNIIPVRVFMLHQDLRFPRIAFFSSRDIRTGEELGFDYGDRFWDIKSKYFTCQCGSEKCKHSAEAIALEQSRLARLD
Compound,Potency,"activity, negative = inhibition"
Nc1ccc(-c2nnc(-c3ccc(-c4ccccc4)cc3)o2)cc1,7.08 µM (active),–
CCc1ccc2ncc3c(-c4ccc(C)cc4)nn(CC(=O)NCc4ccccc4)c3c2c1,–,-1.45% (inactive)
Cc1cc(C)c(NC(=O)CN2CCCCCC2)c(C)c1,–,41.6% [at 0.501 µM] (inactive)
CCOc1ccccc1N(CC)C(=O)Nc1cn(C)c(=O)c2ccccc12,–,8.87% (inactive)
CCOc1ccccc1NC(=S)NC(=O)CCc1ccccc1,–,-3.32% [at 102 µM] (inactive)
COc1ccccc1N1CCN(S(=O)(=O)CCNC(=O)COc2ccc(F)cc2)CC1,–,5.42% (inactive)
Cc1cc(O)c(C(=O)/C=C/c2c(F)c(F)c(F)c(F)c2F)c(=O)o1,–,-25.4% [at 2.33 µM] (inactive)
COc1ccccc1Cn1c(=S)[nH]c2cc(C(=O)N3CCN(C)CC3)ccc2c1=O,–,19.2% (inactive)
Cc1cc(C)cc(NC(=O)Cn2nc(N3CCN(c4ccccc4)CC3)ccc2=O)c1,–,-31.5% (inactive)
O=c1onc(-c2c(F)cccc2F)n1-c1ccccc1Cl,–,22.1% [at 102 µM] (inactive)
CCC1(C)Cc2c(sc3nc(SC)[nH]c(=O)c23)CO1 (centres undefined),44.7 µM (active),–
CCc1ccc(NC(=O)CCCc2nnc3n(CCCOC)c(=O)c4sccc4n23)cc1,–,-5.06% (inactive)
Cc1cc([N+](=O)[O-])ccc1NC(=O)c1ccc(NC(=O)C(C)C)cc1,–,-4.16% [at 102 µM] (inactive)
COC(=O)C1=C(C)N(C)C(=O)NC1c1ccc([N+](=O)[O-])o1 (centres undefined),–,-2.67% [at 102 µM] (inactive)
O=C(CN1CCN(c2ccc(O)cc2)CC1)Nc1cc(S(=O)(=O)N2CCOCC2)ccc1Cl,3.16 µM (active),–
Cc1ccc(CN(Cc2cccnc2)C(=S)Nc2cc(Cl)ccc2C)cc1,–,4.45% [at 102 µM] (inactive)
CCSc1ncc(Cl)c(C(=O)Nc2c(C(=O)c3ccccc3)oc3ccccc23)n1,–,-5.28% (inactive)
CCOC(=O)c1ccc(NC(=O)c2nc(SCc3ccc(F)cc3)ncc2Cl)cc1,–,-19.1% (inactive)
O=C(O)CCC(=O)N(Cc1cccs1)Cc1cccs1,50.1 µM (active),–
Cc1ccc(S(=O)(=O)N(C)C)cc1NC(=O)C(C)OC(=O)c1ccc2ccccc2n1 (centres undefined),–,10.5% [at 2.33 µM] (inactive)
Cc1cccc(C(=O)Nc2ccccc2-c2nnn(CC(=O)Nc3ccc4c(c3)OCCO4)n2)c1,–,48.1% [at 12.7 µM] (inactive)
O=C(Nc1cc2c3c(c1)CC(=O)N3CCC2)c1ccccc1F,–,-28.2% [at 102 µM] (inactive)
Cc1ccc(C)c(N2CCN(C(=O)CCCCCn3c(=S)[nH]c4ccc(N5CCOCC5)cc4c3=O)CC2)c1,–,65.5% (inactive)
CCCOc1ccc(C(=O)Nc2ccc3oc(-c4cccc(Cl)c4Cl)nc3c2)cc1,–,-29.8% (inactive)

Compound,Potency,"activity, negative = inhibition"
CC(C)(C)c1ccc(SCCc2ccncc2)cc1,–,60.8% [at 102 µM] (inactive)
Cc1ccc2c(c1)c1ncn(Cc3ccc(F)cc3)c(=O)c1n2C,–,23.9% (inactive)
Cc1c(NS(=O)(=O)c2ccc(Cl)cc2)c(=O)n(-c2ccccc2)n1C,–,9.47% (inactive)
Oc1c(C(c2ccccn2)N2CCOCC2)ccc2cccnc12 (centres undefined),8.91 µM (active),–
COc1ccc2c(C)c(CCC(=O)NCc3ccc(OC)c(OC)c3)c(=O)oc2c1,–,18.4% (inactive)
COc1ccc(CCn2nnnc2C(c2ccccc2)N2CCN(C)CC2)cc1OC (centres undefined),70.8 µM (active),–
CCOc1ccc2nc(NCCNC(=O)C(C)(C)C)c(C)cc2c1,–,13.8% [at 102 µM] (inactive)
Cn1c(S(=O)(=O)O)nc2ccccc21,–,-15% [at 102 µM] (inactive)
CCN(CC)CCNC(=O)c1cc2c(=O)oc3ccc(C)cc3c2s1,–,6.68% (inactive)
CCCCN(C(=O)C(CCSC)N1C(=O)c2ccccc2C1=O)c1c(N)n(CCC)c(=O)[nH]c1=O (centres undefined),–,17.2% [at 12.7 µM] (inactive)
CCCN(C(=O)c1nc2nccc(C)n2n1)c1c(N)n(Cc2ccccc2)c(=O)[nH]c1=O,–,3.83% [at 12.7 µM] (inactive)
CC(Oc1cccc(Cl)c1)C(=O)Nc1ccc(S(=O)(=O)Nc2ncccn2)cc1 (centres undefined),35.5 µM (active),–
O=C(Nc1cc(Cl)cc(Cl)c1)c1ccc2c(c1)N(Cc1cccc(Cl)c1)C(=O)c1ccccc1S2=O (centres undefined),–,6.71% (inactive)
COCCCNc1nc2c(-c3cccc(C)c3)nnn2c2ccc(Cl)cc12,–,3.35% [at 0.501 µM] (inactive)
CCCCCc1c(C)nc(N2CCN(Cc3ccc4c(c3)OCO4)CC2)[nH]c1=O,–,30.4% [at 102 µM] (inactive)
COc1ccccc1OCc1nc2ccccc2s1,–,17.1% [at 12.7 µM] (inactive)
Cc1nnc(SCc2cc(=O)c3cc(F)ccc3[nH]2)n1C,–,-1.44% (inactive)
CCN(CC)CCn1c2c(c(SCC(=O)Nc3nc4ccccc4s3)nc1=O)CCCC2,–,5.88% [at 0.501 µM] (inactive)
CCOc1cc2[nH]c(=S)n(CCCN3CCCC3=O)c(=O)c2cc1OCC,–,-45.8% [at 12.7 µM] (inactive)
O=C(O)c1c(CNCc2cccc(F)c2)c2ccccc2n1Cc1ccccc1,–,-2.2% (inactive)
O=C(CCNC(=O)c1ccc(Br)cc1)NCCCc1ccccc1,–,6.39% [at 102 µM] (inactive)
CCOC(=O)c1c(NC(=S)Nc2ccccc2)sc2c1CCN(C)C2,44.7 µM (active),–
O=C(CCNC(=O)c1ccccc1)Nc1nc2ccccc2s1,–,-6.33% [at 0.501 µM] (inactive)
COC(=O)c1ccccc1SC1CC(=O)N(c2cccc(C)c2)C1=O (centres undefined),44.7 µM (active),–

Compound,Potency,"activity, negative = inhibition"
CN1C(=O)/C(=C/c2ccco2)SC1=Nc1cccc(C(=O)O)c1,28.2 µM (active),–
COc1ccccc1N1CC(C(=O)Nc2nnc(SCC(=O)NCC3CCCO3)s2)CC1=O (centres undefined),31.6 µM (active),–
COc1ccc(OCCCC(=O)OC(C)C(=O)Nc2ccccc2[N+](=O)[O-])cc1 (centres undefined),–,-1.74% [at 2.33 µM] (inactive)
C=CCNc1nnc(SCC(=O)N2CCCCC2)c2ccccc12,50.1 µM (active),–
C=CCn1c(SCC(=O)Nc2ccc(NC(C)=O)cc2)nc2sc(C)c(C)c2c1=O,–,8.2% [at 12.7 µM] (inactive)
COc1ccc(C2C(=O)N(C3CCCCCC3)CC(=O)N2CCc2ccc(Cl)cc2)cc1OC (centres undefined),–,-9.54% (inactive)
Cc1ccnc(N2CCCC(C(=O)NC3CC3)C2)n1 (centres undefined),–,-9.69% (inactive)
Cc1ccc(CN(CC(=O)NCC2CCCO2)S(=O)(=O)c2ccc(C)cc2)cc1 (centres undefined),–,2.68% [at 102 µM] (inactive)
CC(C)c1ccc(NC(=O)C2CCN(c3nc(-c4ccc(C(C)C)cc4)no3)CC2)cc1,–,50.8% (inactive)
CC(=O)CCC(=O)c1ccc2ccccc2c1,–,18.9% (inactive)
Cc1ccc(/C=C/C(=O)OCC(=O)NCc2ccc(Cl)cc2)o1,–,-2.38% [at 2.33 µM] (inactive)
O=C(NCC(c1ccco1)N1CCc2ccccc21)c1cccc(F)c1 (centres undefined),50.1 µM (active),–
Cc1ccc(NC(=O)c2cc(S(=O)(=O)NCCC3=CCCCC3)ccc2F)cc1C,–,11.5% (inactive)
COc1cc(OC)cc(C(=O)Nc2c(C(=O)Nc3ccc(F)cc3)oc3ccccc23)c1,–,-21.7% (inactive)
CC1CCCC(NC(=O)c2cc(-c3ccncc3)nc3ccccc23)C1C (centres undefined),–,-22.5% [at 102 µM] (inactive)
COc1ccc(C=Nc2cccc3ncccc23)cc1,–,-38.4% [at 102 µM] (inactive)
O=S(=O)(NC(=S)Nc1ccccc1)c1ccc(F)cc1,1.58 µM (active),–
CC(C)c1ccc(NC2CCCN(C(=O)c3ccncc3)C2)cc1 (centres undefined),–,13.6% [at 102 µM] (inactive)
O=[N+]([O-])c1cc([N+](=O)[O-])c2cccnc2c1O,31.6 µM (active),–
NC(=O)c1ccc(Nc2ccc3nonc3c2[N+](=O)[O-])cc1,56.2 µM (active),–
O=C(/C=C/c1ccccc1[N+](=O)[O-])OCC(=O)N1CCCC1,–,11.7% [at 12.7 µM] (inactive)
CCCCCn1c(=O)[nH]c2cc(C(=O)Nc3cc(C)cc(C)c3)ccc2c1=O,–,3.83% (inactive)
CCCN(CC(=O)Nc1ccccc1C)C(=O)c1cc(=O)[nH]c2ccccc12,–,-4.7% [at 102 µM] (inactive)
Cc1sc2ncnc(N3CCC(C(=O)Nc4ccc(F)cc4Cl)CC3)c2c1C,–,-22.6% [at 12.7 µM] (inactive)

Compound,Potency,"activity, negative = inhibition"
Cc1ccc(C(=O)N/C(=C\c2cn(S(=O)(=O)N(C)C)c3ccccc23)C(=O)N2CCCC2)cc1,–,14.9% [at 102 µM] (inactive)
O=C(NCc1ccco1)c1nn2cccnc2c1Cl,–,-46.5% [at 102 µM] (inactive)
O=C(/C=C/c1ccccc1)N/C(=C/c1ccccc1)C(=O)Nc1ccccc1O,–,-41.1% [at 102 µM] (inactive)
CN(C)C1=NC[C@H](Cc2ccccc2)N1CCc1ccc(F)cc1,–,16.6% [at 2.33 µM] (inactive)
S=c1[nH]nc(/C=C/c2ccccc2)o1,22.4 µM (active),–
COc1ccc(C(=O)CSc2nc(C)cc(C)n2)cc1[N+](=O)[O-],–,14.2% (inactive)
COc1ccc2c(c1)c(=O)c(C(=O)c1ccccc1)cn2CC(=O)Nc1ccc2c(c1)OCCO2,–,-5.72% (inactive)
Brc1ccc(-c2nnc(-c3ccccc3)o2)o1,–,15% (inactive)
O=C(C1=C(O)C(=O)N(Cc2ccccc2)C1c1ccco1)c1ccco1 (centres undefined),–,0.744% [at 12.7 µM] (inactive)
CCc1cccc(C)c1NC(=O)COC(=O)CC1CCCC1,–,-5.82% [at 102 µM] (inactive)
CCN1CCN(c2nc(Nc3cc(OC)ccc3OC)nc(Nc3cc(OC)ccc3OC)n2)CC1,–,-48.8% (inactive)
Cc1nnc(NC(=O)c2ccc3nccnc3c2)s1,50.1 µM (active),–
O=C1CCN(C(=O)Nc2ccccc2)N1,7.94 µM (active),–
Cc1cc(C(=O)COc2ccccc2[N+](=O)[O-])c(C)n1-c1cccc(S(=O)(=O)N2CCOCC2)c1,–,-7.78% (inactive)
O=C(O)CCCn1c(=O)c2cccn2c2ccc(F)cc21,–,24.2% [at 102 µM] (inactive)
COc1ccc(Cn2c(=S)[nH]c3cc(C(=O)N4CCCCC4)ccc3c2=O)cc1,–,22.6% [at 102 µM] (inactive)
CCOC(=O)C1CCN(C(=O)COC(=O)C2CCN(S(=O)(=O)c3ccc4c(c3)OCCO4)CC2)CC1,–,-35.2% [at 102 µM] (inactive)
CCNC(=S)NNC(=O)c1ccc2ncccc2c1,–,-36.9% [at 102 µM] (inactive)
Cc1ccc(OCC(=O)Nc2ccccc2C(=O)NC2CC2)cc1,–,16.8% [at 12.7 µM] (inactive)
CC(C(=O)NC1CCCC1)N1CCN(S(=O)(=O)c2ccccc2Cl)CC1 (centres undefined),–,1.28% [at 0.501 µM] (inactive)
CC1=NN(Cc2ccccc2)C(=O)/C1=C/c1ccc(N(C)C)cc1,10 µM (active),–
O=C(CSc1ccc(-c2ccco2)nn1)Nc1cccc(F)c1,15.8 µM (active),–
